About 350 (32%) of roughly 1,100 compounds were called active. No rule for the calls is given here. Not all results are given here. Entries with a potency or affinity are not part of this list.
Assay: CEM21 lymphoblast cell cytotoxicity, dose response, cytotoxicity control for viral fusion inhibitor project, CellTiter-Glo luminescence, cherry-picked (AID 652042)
Settings: CEM21 cells viability, CellTiter-Glo ATP luminescence, 24 h; series mostly up to 35 µM; activity change, negative = cytotoxicity: at the top concentration
For Cn1c(=O)n(-c2cccc(Cl)c2)c(=O)c2c3c(sc21)COC(C)(C)C3, the “activity change, negative = cytotoxicity” value was -1.94% (inactive).
For C=CCN([C@@H](CC(C)C)C(=O)OC)S(=O)(=O)N(CC=C)[C@@H](CC(C)C)C(=O)OC, the “activity change, negative = cytotoxicity” value was -22.3% (inactive).
In the case of CN1CCc2ccccc2Cc2[nH]c3ccccc3c2CC1, the “activity change, negative = cytotoxicity” value is reported as 2.03% (inactive).
With Cc1sc2ncnc(N3CCN(S(=O)(=O)c4ccc(Br)cc4)CC3)c2c1C the “activity change, negative = cytotoxicity” value was -26.4% (inactive).
In the case of Cc1ccc2nc(NC(=O)CCCC(=O)O)sc2c1, the “activity change, negative = cytotoxicity” value is reported as 1.57% (inactive).
With CCc1cccc(NC(=O)C2CCN(S(=O)(=O)c3ccc4c(c3)CC(C)N4C(C)=O)CC2)c1 (stereo unspecified) the “activity change, negative = cytotoxicity” value was -22% (inactive).
For Cc1cccc(NC(=O)C2CCN(S(=O)(=O)c3ccc4c(c3)OCCCO4)CC2)n1, the “activity change, negative = cytotoxicity” value was -10.3% (inactive).
For Cc1ccc(Cn2nnnc2CN2CCC(c3nc4ccc(Cl)cc4[nH]3)CC2)cc1, the “activity change, negative = cytotoxicity” value was -15.9% (inactive).
For COc1ccc(CN2CCC(C)(Oc3ccc4c(c3)OCO4)C2)c2ccccc12 (stereo unspecified), the “activity change, negative = cytotoxicity” value was -16.4% (inactive).
With CCN(C[C@H]1N[C@@](CC)(C(=O)OC)[C@H]2C(=O)N(Cc3ccccc3)C(=O)[C@@H]12)C(=O)Nc1ccc(OC)cc1 the “activity change, negative = cytotoxicity” value was 2% (inactive).
For COC(=O)[C@@]1(C)[C@H]2C(=O)N(Cc3ccccc3)C(=O)[C@H]2[C@H]2CN=C(SCc3ccc(Cl)cc3)N21, the “activity change, negative = cytotoxicity” value was -14.2% (inactive).
With CCN1C(=O)[C@H]2[C@@H](c3ccc(C)cc3)N3C(=O)N(c4cccc(Cl)c4)C(=O)[C@@]3(CC)[C@H]2C1=O the “activity change, negative = cytotoxicity” value was 4.5% (inactive).
For CS(=O)(=O)N(Cc1ccc(Cl)cc1)c1ccc(C(=O)NCCSc2ccccn2)cc1, the “activity change, negative = cytotoxicity” value was -17.6% (inactive).
With CC(=O)c1c(C)[nH]c(C(=O)OCCCCN2C(=O)c3ccccc3C2=O)c1C the “activity change, negative = cytotoxicity” value was -19.4% (inactive).
With CCCC(=O)Nc1ccc2c(c1)OC[C@H](C)N(C(=O)CN(C)C)C[C@@H](C)[C@H](OC)CN(C)C2=O the “activity change, negative = cytotoxicity” value was 1.57% (inactive).
With CO[C@H]1CN(C)C(=O)c2ccc(NC(=O)C3CC3)cc2OC[C@@H](C)N(C(C)=O)C[C@@H]1C the “activity change, negative = cytotoxicity” value was 0.552% (inactive).
In the case of CO[C@H]1CN(C)C(=O)c2ccc(NC(=O)Nc3cccc(F)c3)cc2OC[C@@H](C)N(C(C)=O)C[C@H]1C, the “activity change, negative = cytotoxicity” value is reported as 3.06% (inactive).
In the case of CO[C@H]1CN(C)C(=O)c2cc(NC(=O)C3CCOCC3)ccc2OC[C@H](C)N(Cc2nccs2)C[C@H]1C, the “activity change, negative = cytotoxicity” value is reported as -7.3% (inactive).
For COCC(=O)N1C[C@@H](C)[C@H](OC)CN(C)C(=O)c2ccc(NC(=O)c3ccc(OC)cc3)cc2OC[C@@H]1C, the “activity change, negative = cytotoxicity” value was -0.433% (inactive).
For CCC(=O)Nc1ccc2c(c1)C(=O)N(C)C[C@@H](OC)[C@H](C)CN(C(=O)CC)[C@@H](C)CO2, the “activity change, negative = cytotoxicity” value was -0.847% (inactive).
With CCN(CC)S(=O)(=O)c1ccc(N2CCCC2)c(NC(=O)Cc2cc(OC)c(OC)c(OC)c2)c1 the “activity change, negative = cytotoxicity” value was -0.756% (inactive).
For O=C(c1cccc(S(=O)(=O)N2CCN(c3ccccc3)CC2)c1)N1CCCC(C(F)(F)F)C1 (stereo unspecified), the “activity change, negative = cytotoxicity” value was -13.9% (inactive).
In the case of O=C1CCCCC1Sc1nnc(-c2ccc3c(c2)OCO3)o1 (stereo unspecified), the “activity change, negative = cytotoxicity” value is reported as -4.91% (inactive).
In the case of O=C(CN1C(=O)c2ccccc2S1(=O)=O)c1ccc2c(c1)OCCO2, the “activity change, negative = cytotoxicity” value is reported as -3.96% (inactive).
In the case of Cc1ccccc1S(=O)(=O)NC(=O)C1(C)CCN1C(=O)CCc1ccc(Cl)cc1Cl (stereo unspecified), the “activity change, negative = cytotoxicity” value is reported as -0.499% (inactive).
For COc1ccc([C@@H]2[C@@H]3C(=O)N(C(C)(C)C)C(=O)[C@@H]3[C@]3(CC(C)C)C(=O)N(c4cccc(F)c4)C(=O)N23)cc1, the “activity change, negative = cytotoxicity” value was -0.051% (inactive).
With Cc1onc(-c2ccccc2)c1C(=O)Nc1ccc(Br)cc1Cl the “activity change, negative = cytotoxicity” value was -6.29% (inactive).
For COc1ccc(-c2cc(C(=O)NNC(=S)NC(=O)c3c(-c4ccccc4)noc3C)[nH]n2)cc1, the “activity change, negative = cytotoxicity” value was -18.7% (inactive).
With CC1(Cc2ccc(Cl)cc2)C(=O)Nc2ccc(S(=O)(=O)NC3CCCCC3)cc21 (stereo unspecified) the “activity change, negative = cytotoxicity” value was -16.2% (inactive).
In the case of O=C(Nc1cccn(Cc2c(Cl)cccc2Cl)c1=O)c1ccc(Cl)cc1, the “activity change, negative = cytotoxicity” value is reported as -22.3% (inactive).
In the case of CCCCOc1ccc(S(=O)(=O)Nc2cccnc2)cc1, the “activity change, negative = cytotoxicity” value is reported as -6.62% (inactive).
With CCCNC(=O)C[C@@H]1C[C@H]2c3cc(NC(=O)Cc4ccncc4)ccc3O[C@H]2[C@H](CO)O1 the “activity change, negative = cytotoxicity” value was 0.915% (inactive).
In the case of COc1ccccc1S(=O)(=O)N[C@H]1CC[C@H](CC(=O)N2CCN(C)CC2)O[C@H]1CO, the “activity change, negative = cytotoxicity” value is reported as -2.4% (inactive).
In the case of CC1CCN(S(=O)(=O)c2cc(C(=O)N3CCN(c4ccccc4)CC3)ccc2Br)CC1, the “activity change, negative = cytotoxicity” value is reported as -29.4% (inactive).
With Cc1ccc(C2CC(=O)c3cnc(N4CCc5ccccc5C4)nc3C2)cc1 (stereo unspecified) the “activity change, negative = cytotoxicity” value was 0.412% (inactive).
In the case of O=C(Cc1ccncc1)N[C@H]1CC[C@@H](CCn2cc(-c3ccccc3F)nn2)O[C@@H]1CO, the “activity change, negative = cytotoxicity” value is reported as 1.85% (inactive).
In the case of CN(C)Cc1cn(CC[C@@H]2CC[C@H](N)[C@H](CO)O2)nn1, the “activity change, negative = cytotoxicity” value is reported as -1.13% (inactive).
For CC[C@@]12C(=O)N(c3ccccc3)C(=O)N1[C@H](c1cccc(C)c1)[C@@H]1C(=O)N(Cc3ccccc3)C(=O)[C@@H]12, the “activity change, negative = cytotoxicity” value was -8.41% (inactive).
For CC(C)(C)NC(=O)C(c1ccccc1)N(Cc1cccs1)C(=O)c1csnn1 (stereo unspecified), the “activity change, negative = cytotoxicity” value was 3.62% (inactive).
For CC(C)(C)n1nnnc1C(c1cccs1)N(Cc1cccnc1)Cc1ccco1 (stereo unspecified), the “activity change, negative = cytotoxicity” value was -11.5% (inactive).
For COc1ccc(N2C(=O)N3[C@H](c4ccc(Cl)cc4)[C@@H]4C(=O)N(C5CCCCC5)C(=O)[C@@H]4[C@]3(C)C2=O)cc1, the “activity change, negative = cytotoxicity” value was -13.4% (inactive).
With CCn1ncc(C2=NOC(C(=O)Nc3ccc(C)cc3)C2)c1C (stereo unspecified) the “activity change, negative = cytotoxicity” value was 3.78% (inactive).
With c1csc(-c2csc3ncnc(NCCCN4CCOCC4)c23)c1 the “activity change, negative = cytotoxicity” value was -3.21% (inactive).
With O=C(C[C@@H]1C[C@@H]2c3cc(NC(=O)C4CCC4)ccc3O[C@@H]2[C@@H](CO)O1)NCC(F)(F)F the “activity change, negative = cytotoxicity” value was 1.57% (inactive).
In the case of CS(=O)(=O)N1CCc2cc(-c3csc(NC(=O)Cc4cccs4)n3)ccc21, the “activity change, negative = cytotoxicity” value is reported as -6.69% [at 16 µM] (inactive).
For CCNC(=O)C[C@H]1CC[C@@H]2[C@@H](COc3ccc(NC(=O)Cc4cccs4)cc3C(=O)N2C)O1, the “activity change, negative = cytotoxicity” value was -2.64% (inactive).

— PubChem BioAssay AID652042 (Broad Institute, 2013)
